Drawing on PubChem BioAssay AID589 (National Center for Advancing Translational Sciences (NCATS), 2007), this text covers max dye-equivalent concentration for 111 molecules.

In all, about 59,000 compounds went through this assay and about 6,200 (11%) were called active. Not shown: some 9% with an inconclusive outcome. Cut-off read from the data, not from the text of the source: active = max dye-equivalent concentration above about 10 nM; inconclusive = mostly about 1.1 nM to 9.6 nM; inactive = weaker than that. Shown is part of a subset that was picked to be rich in actives.

This test can be described thus: qHTS Assay for Spectroscopic Profiling in 4-MU Spectral Region. The settings on record: compound autofluorescence, 340/450 nm, 4-MU equivalents; stronger effect = higher value. The method in brief:
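Compounds in 100 mM Tris, pH 8.0, incubated 15 min at room temperature, then fluorescence read at 340 nm excitation/450 nm emission. Signal converted to 4-MU dye-equivalent concentration using an on-plate six-point 4-MU standard curve.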
(In qHTS, concentration-response curves come from the screen itself.)
Take `O=C(c1cccs1)N1CCC(c2nc3ccccc3s2)CC1`: the max dye-equivalent concentration entry is “inactive”. Then `COc1ccc2[nH]c3cc4c(=O)c5cc(OC)ccc5[nH]c4cc3c(=O)c2c1`, with “inactive”; and `C[C@@H]1C[C@H]2[C@@H]3C[C@H](F)C4=CC(=O)C=C[C@@]4(C)[C@]3(F)[C@H](O)C[C@]2(C)[C@@]1(O)C(=O)CO`, with “inactive”. Then `CCOC(=O)c1ccc(NC(=O)CSc2ncccn2)cc1`, with “inactive”; and `O=C(NCc1ccco1)c1cc2sccc2n1Cc1ccc(F)cc1`, with “inactive”; and `CCCCn1c(SCC(=O)NCCc2ccc(OC)c(OC)c2)nc2c1c(=O)n(C)c(=O)n2C`, with “inactive”. With `CCCc1nc2c3cnn(-c4cccc(Cl)c4)c3ncn2n1` the entry was “inactive”. Take `CC(=O)Nc1ccc(-c2nn3c(C)nnc3s2)cc1C`: the max dye-equivalent concentration result was “inactive”.

Turning to `COCCCN1C(=O)c2ccc(C(=O)Nc3ccc(OC)cc3OC)cc2C1=O`, the max dye-equivalent concentration result was “inactive”.

As for `CC(=O)Nc1cccc(-c2cnc3ccccc3n2)c1`, the max dye-equivalent concentration entry was “inactive”. With `O=C(c1cccs1)N1CCCC(c2nc(-c3ccc(F)cc3)no2)C1` (stereo unspecified) the entry was “inactive”; with `Cc1ccc(Cn2nnc3c(=O)n(CC(=O)N4CCCCC4)cnc32)cc1`, “inactive”. With `Cn1c(-c2ccco2)nc2cc3ccccc3cc21` the figure was 890 nM (active); with `Cn1c(SCC(=O)Nc2cccc(NC(=O)c3cccs3)c2)nnc1-c1ccncc1`, “inactive”; with `O=C1c2cccnc2C(Nc2ccc(S(=O)(=O)N3CCCCCC3)cc2)N1Cc1ccccc1` (stereo unspecified), “inactive”.

With `CCNC(=O)CN(c1ccc(C)cc1)S(=O)(=O)c1ccc(SC)cc1`, the max dye-equivalent concentration entry was “inactive”. Then `CCOC(=O)CN(C)Cc1c[nH]c2ccccc12`, with “inactive”; and `Cc1ccc2cccc(O)c2[n+]1[O-]`, with 17 nM (active). Then `CCOc1ccc(NC(=O)CC2NCCNC2=O)cc1` (stereo unspecified), with “inactive”. Then `COc1ccc(NC(=O)c2c(SC)nsc2SC)cc1`, with “inactive”.

Consider `CC(c1nnc(SCC(=O)Nc2sccc2C#N)n1-c1ccc(Cl)cc1)N(C)C` (stereo unspecified), for which the max dye-equivalent concentration entry was “inactive”. Turning to `CCOc1cccc(-n2nnnc2-c2ccc(OC)cc2)c1`, the max dye-equivalent concentration entry was “inactive”.

Consider `COCCNC(=O)C(c1ccc(C)o1)N(Cc1ccccc1)C(=O)Cn1nnc2ccccc21` (stereo unspecified), for which the max dye-equivalent concentration entry was “inactive”. For `CCOc1ccc(CCNC(=O)C2CCN(c3ccc(N4CCOCC4)nn3)CC2)cc1OCC`, the max dye-equivalent concentration was 410 nM (active).

In the case of `O=C(OCC(=O)N1CCCC1)c1ccco1`, the max dye-equivalent concentration result is “inactive”. With `COc1ccc(-c2cc3ccc(OCc4nn[nH]n4)cc3oc2=O)cc1` the figure was 8100 nM (active); with `O=c1c2[nH]c3ccc(Cl)cc3c2ncn1Cc1ccccn1`, “inactive”. With `CCn1c(SCC(=O)NCc2ccco2)nnc1-c1ccc(N)cc1` the entry was “inactive”; with `CC1CCc2sc3nc(N4CCN(CCO)CC4)n4ncnc4c3c2C1` (stereo unspecified), “inactive”; with `O=C(O)c1nn(-c2ccc(Cl)cc2)c2c1C(=O)c1ccccc1C2=O`, “inactive”. For `COc1cccc(N(CC(=O)Nc2cccc(N(C)S(C)(=O)=O)c2)S(C)(=O)=O)c1`, the max dye-equivalent concentration entry was “inactive”. Then `CCOC(=O)c1ccc(N2C(=O)CC(N3CC(C)OC(C)C3)C2=O)cc1` (stereo unspecified), with “inactive”; and `c1n[nH]c(NCc2ccc3c(c2)OCO3)n1`, with “inactive”. With `N#Cc1ccc(CN2CCCC3(CCN(C(=O)c4ccco4)CC3)C2)cc1` the entry was “inactive”; with `CCOC(=O)N1CCN(C(=O)c2ccc(S(=O)(=O)c3ccc(C)cc3)c(NC(C)=O)c2)CC1`, “inactive”; with `Cc1cc(C)nc(SCc2nnc(SCC(=O)OC3CCCCC3)o2)n1`, “inactive”. With `O=C(Nc1nncs1)c1ccccc1NS(=O)(=O)c1cccs1` the figure was 530 nM (active); with `O=S(=O)(c1ccc(Sc2nnc3ccccn23)nc1)N1CCOCC1`, “inactive”. As to `CC(C)c1ccc(-c2nn[nH]n2)cc1`, the max dye-equivalent concentration result is “inactive”. Take `COC(=O)C1(S(=O)(=O)C2(C(=O)OC)CCCC2)CCCC1`: the max dye-equivalent concentration entry was “inactive”. With `CCOc1cc(S(=O)(=O)NC2CC(C)(C)NC(C)(C)C2)ccc1F` the entry was “inactive”; with `COc1ccc(OC)c2c(N)c(C#N)c(C(F)(F)C(F)(F)F)nc12`, 140 nM (active). With `CCOC(=O)c1cc2n(c1N)-c1ccccc1C2=O` the entry was “inactive”. Then `CCOC(=O)c1sc(NC(=O)CSc2nnc(-c3ccco3)o2)c(C(=O)OCC)c1C`, with “inactive”; and `Cc1cc(NC(=O)CCC(=O)N(c2cccc(F)c2)C(C(=O)NC2CCCC2)c2ccncc2)no1` (stereo unspecified), with “inactive”; and `CCOC(=O)CN(C(=O)CN1CCOCC1)c1ccc(Br)cc1`, with “inactive”. Regarding `COC(=O)c1ccc(Oc2nc(Nc3ccc(F)cc3)nc(N3CCCC3)n2)cc1`, the max dye-equivalent concentration result was “inactive”. With `O=C(CCn1c(=S)[nH]c2ccccc2c1=O)NCCCN1CCCC1=O` the entry was “inactive”; with `COCc1[nH]nc2c1C(C1C=CCCC1)C(C#N)=C(N)O2` (stereo unspecified), “inactive”. With `CCOC(=O)c1[nH]cnc1C(=O)NC1CCCCC1` the entry was “inactive”; with `O=C(Nc1ccc(-c2nnc(-c3ccccc3)o2)cc1)c1ccc(Br)o1`, 37 nM (active). Then `CC(C)(C)c1cc(CN2CCN(CCC#N)CC2)cc(C(C)(C)C)c1O`, with “inactive”; and `CC(=O)c1sc2nc(SCC(=O)N3CCCCC3)[nH]c(=O)c2c1C`, with “inactive”.

In the case of `CCN(Cc1ccncc1)C(=O)c1cccc(S(=O)(=O)N2CCOCC2)c1`, the max dye-equivalent concentration result was “inactive”.

On to `CCCn1c(SCC(N)=O)nnc1C(C)C`, for which the max dye-equivalent concentration result is “inactive”. With `COc1ccc(N(CC(=O)NC(C)(C)C)C(=O)c2ccco2)cc1` the entry was “inactive”. With `O=C(NCCc1ccco1)c1nn(Cc2ccccc2)c(=O)c2ccccc12` the entry was “inactive”; with `Cn1cccc1C(=O)NC(=O)COC(=O)Cc1coc2ccc3ccccc3c12`, 30 nM (active); with `CCn1cc(C(=O)NCc2ccc3c(c2)OCO3)c2cc(OC)c(OC)cc2c1=O`, “inactive”. Then `Cc1cc(C)c2c(c1)c(C)cc1nnc(SCC(=O)NCc3ccco3)n12`, with “inactive”; and `O=C(c1cc(C(F)(F)F)cc(C(F)(F)F)c1)N1CCC[C@@]2(CCN(c3ccccn3)C2)C1`, with “inactive”. Turning to `CC(=O)OCC(=O)[C@@]1(O)CC[C@@H]2[C@H]3CCC4=CC(=O)C=C[C@]4(C)[C@]3(F)[C@@H](O)C[C@@]21C`, the max dye-equivalent concentration entry was “inactive”. With `CCc1ccc(-c2nnn(Cc3nc4ccccc4s3)n2)cc1` the entry was “inactive”.

On to `NCC(=O)[C@@H](O)[C@H](O)[C@H](O)CO`, for which the max dye-equivalent concentration entry was “inactive”. Turning to `CCCOc1ccccc1C(=O)NCCCC(=O)O`, the max dye-equivalent concentration entry was “inactive”. Take `CC(=O)Nc1ccn(Cc2c(F)cccc2Cl)n1`: the max dye-equivalent concentration entry is “inactive”. With `CCOc1ccccc1C(=O)NCc1ccco1` the entry was “inactive”; with `Cc1nc(Nc2ccc3c(c2)OCCO3)c2nnn(Cc3ccccc3Cl)c2n1`, 640 nM (active). With `CCOc1ccccc1C(=O)NCCCn1ccnc1` the entry was “inactive”.

Turning to `C/C(Cl)=C\Cn1c(Nc2cccc(C)c2)nc2c1c(=O)n(C)c(=O)n2C`, the max dye-equivalent concentration result is “inactive”. With `COc1cc([C@H]2c3cc4c(cc3[C@@H](O[C@@H]3O[C@H]5CO[C@@H](C)O[C@]5(O)C[C@H]3O)[C@@H]3COC(=O)[C@H]23)OCO4)cc(OC)c1O` the entry was “inactive”; with `CC(C)(C)OC(=O)c1c(N)n(CCCN2CCCC2=O)c2nc3ccccc3nc12`, 6400 nM (active); with `COC(=O)c1ccccc1NC(=O)Cn1nc(C(F)(F)F)c2c1CCC2`, “inactive”. With `c1ccc(-n2ncc3c(N4CCCC4)ncnc32)cc1` the entry was “inactive”; with `Cc1cc(C)c2c(n1)nn1c(N3CCN(c4cccc(Cl)c4)CC3)cc(C)nc21`, 100 nM (active). For `O=c1[nH][nH]c(=O)c2cc(N3CCCC3)ccc12`, the max dye-equivalent concentration was 53 nM (active). Then `COc1ccc(C2C3=C(CC(C)(C)CC3=O)Oc3ncn4nc(-c5cccnc5)nc4c32)cc1OC` (stereo unspecified), with “inactive”; and `CCOc1cccc(NC(=O)CC#N)c1`, with “inactive”. Then `COc1ccc(CNC(=O)c2c(C)cc(=O)oc2C)cc1OC`, with “inactive”; and `CCOC(=O)c1ccc(NC(=O)CS(=O)(=O)c2cn(CC)c3ccccc23)cc1`, with “inactive”; and `c1cncc(CNc2ccnc(-c3ccc4c(c3)OCO4)n2)c1`, with 14 nM (active). Then `O=C(c1cc(C(F)(F)F)cc(C(F)(F)F)c1)N1CCC2(CCCN(c3ccccn3)C2)CC1`, with “inactive”; and `CCc1nnc(NC(=O)c2ccc(S(=O)(=O)NC3CCCCC3)cc2)s1`, with “inactive”; and `COc1ccc2[nH]cc(CCNc3nc(-c4cccc(NS(C)(=O)=O)c4)nc4ccccc34)c2c1`, with “inactive”.

On to `COC(=O)Nc1nc2ccc(Sc3ccccc3)cc2[nH]1`, for which the max dye-equivalent concentration was 14 nM (active).

As to `CCN1C(=O)/C(=C2\SC(N3CCCCC3)=NC2=O)c2ccccc21`, the max dye-equivalent concentration was 18 nM (active). Then `CCOc1ccc(NC(=O)N2CCN(CC)CC2)cc1`, with “inactive”; and `Fc1ccc2nc(N3CCCCC3)sc2c1`, with “inactive”. Regarding `CCOc1ccc(Nc2oc(Cc3ccccc3)nc2C#N)cc1`, the max dye-equivalent concentration entry is “inactive”. Then `CN(C)C(=O)c1ccc(-c2cncnc2Nc2ccccc2)cc1`, with “inactive”.

`COc1ccc(C(CNC(=O)c2cccnc2SC)N2CCOCC2)cc1` (stereo unspecified): the max dye-equivalent concentration entry is “inactive”. With `CCNS(=O)(=O)c1ccc(NC(=O)Nc2cccc(C(F)(F)F)c2)cc1` the entry was “inactive”; with `C=CCSC1=C(C#N)C(c2cc(Br)c(O)c(OC)c2)CC(=O)N1` (stereo unspecified), “inactive”; with `COc1ccc(-c2c3c(=O)n(C)c(=O)n(C)c3cn2NC(C)=O)cc1`, 2200 nM (active). With `Cc1nonc1OCCn1nnnc1N` the entry was “inactive”; with `O=CN1CCN(C2CC(=O)N(c3ccc4c(c3)OCO4)C2=O)CC1` (stereo unspecified), “inactive”; with `Nc1cc(=O)nc(SCc2ccccc2)n1Cc1ccco1`, “inactive”. Turning to `CN1CCN(CCCNC(=O)c2cc3c(=O)oc4ccccc4c3s2)CC1`, the max dye-equivalent concentration entry was “inactive”. Consider `Cc1c(C(=O)NCCN2CCOCC2)sc2nc(-c3ccc(F)cc3)cn12`, for which the max dye-equivalent concentration result was “inactive”. Then `O=S(=O)(O)c1nc2ccccc2n1Cc1ccc(Cl)cc1`, with “inactive”; and `COC(=O)[C@@H](NC(=O)NCc1cccc(OC)c1)C(C)C`, with “inactive”. Then `CCCCn1c(SCC(=O)NCC2CCCO2)nc2ccc(N3CCOCC3)cc2c1=O` (stereo unspecified), with 62 nM (active); and `COCC(C)NC(=O)c1ccc(Cl)c(Cl)c1` (stereo unspecified), with “inactive”; and `CCCCn1c(CN2CCN(CCO)CC2)nc2ccccc21`, with “inactive”. With `CCOc1ccc(OCC)c(NC(=O)CSc2nnc(Cn3cnc4ccccc43)n2C)c1`, the max dye-equivalent concentration result was “inactive”. With `O=C1[C@@H]2C(Cc3ccc(O)cc3)NC3(C(=O)Nc4ccc(F)cc43)[C@@H]2C(=O)N1c1ccc(F)cc1` (stereo partly specified) the entry was “inactive”. With `COc1ccccc1CNc1ncnc2ccc(-c3ccc4c(c3)OCO4)cc12` the entry was “inactive”; with `CCOC(=O)c1[nH]c2ccc(OC)cc2c1NC(=O)CCN1CCN(Cc2ccccc2)CC1`, 57 nM (active). With `O=C(c1ccco1)N1CCC2(CC1)CN(c1ncccn1)C2` the entry was “inactive”. Regarding `CC(=O)c1cnc(Nc2nc(C)c3cc(C)ccc3n2)nc1C`, the max dye-equivalent concentration entry is “inactive”. With `Cc1c(NC(=O)C(C)OC(=O)c2cc3c4ccccc4n(C)c3s2)c(=O)n(-c2ccccc2)n1C` (stereo unspecified) the figure was 110 nM (active).
